According to PubChem BioAssay AID628 (Vanderbilt High Throughput Screening Facility, 2007):
Among all 64,000 compounds or so, about 2,200 (3.4%) were called active.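 Rule for the calls: active = calcium fluorescence response, raw or row-and-column corrected B-score, differing from the plate sample mean either way at a set confidence level, mostly lower; inactive = the rest.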 The entries come from a sample that favours actives as a whole.

target: Muscarinic acetylcholine receptor M1 (Rattus norvegicus) (UniProt P08482); test: blocks the rat M1 muscarinic receptor response to acetylcholine (AID 628); settings: CHO-M1 cells, Fluo-4 calcium, ACh EC80 antagonist mode; at 10 µM; active compounds read low
Sequence (P08482 whole entry, looked up): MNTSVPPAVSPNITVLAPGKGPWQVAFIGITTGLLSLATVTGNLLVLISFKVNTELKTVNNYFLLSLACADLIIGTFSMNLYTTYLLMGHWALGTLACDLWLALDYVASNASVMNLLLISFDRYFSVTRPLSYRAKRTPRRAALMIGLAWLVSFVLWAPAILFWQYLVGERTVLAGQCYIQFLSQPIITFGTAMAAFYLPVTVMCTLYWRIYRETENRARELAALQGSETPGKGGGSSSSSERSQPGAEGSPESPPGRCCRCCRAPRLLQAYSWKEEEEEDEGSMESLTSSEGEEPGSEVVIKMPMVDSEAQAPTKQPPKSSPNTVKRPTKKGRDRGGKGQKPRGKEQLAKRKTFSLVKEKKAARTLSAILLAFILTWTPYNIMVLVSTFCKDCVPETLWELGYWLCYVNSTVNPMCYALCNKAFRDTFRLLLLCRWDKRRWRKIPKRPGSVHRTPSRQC

SMILES	B-score
CC(=O)Nc1ccc(-c2cn3cccnc3n2)cc1	-0.0342 (inactive)
O=C(CN1CCN(c2ccc(F)cc2)CC1)Nc1cccc(C(F)(F)F)c1	-1.83 (inactive)
COc1ccc(S(=O)(=O)Nc2ccc(S(=O)(=O)N3CCCCC3)cc2)cc1OC	0.8 (inactive)
CCOC(=O)C1CCCN(Cc2nc(N)nc(Nc3ccc(C)cc3)n2)C1 (stereo not given)	-0.238 (inactive)
OC(COc1cccc(OCC(O)CN2CCCC2)c1)CN1CCCC1 (stereo not given)	-0.0676 (inactive)
CCc1ccc2oc(=O)cc(CN3CCCCC3C)c2c1 (stereo not given)	-0.803 (inactive)
O=C(c1cn(-c2ccccc2)nc1-c1cccnc1)N1CCCCC1	0.615 (inactive)
CC1CN(c2cc(=O)n(Cc3ccc(F)cc3)c(=O)[nH]2)CC(C)O1 (stereo not given)	-0.0281 (inactive)
CC1(C)CN=C(N2CCN(c3ncnc4sc5c(c34)CCCC5)CC2)S1	-3.91 (active)
COCc1[nH]nc2c1C(C1C=CCCC1)C(C#N)=C(N)O2 (stereo not given)	0.327 (inactive)
Nc1nnc(SCCN2C(=O)c3ccccc3S2(=O)=O)s1	2.64 (active)
N#CCCN1CCN(S(=O)(=O)c2ccc(S(=O)(=O)NC3CC3)cc2)CC1	-0.837 (inactive)
Cc1ccc(S(=O)(=O)Nc2ccc3ncccc3c2)cc1	-3.27 (active)
Cc1ccc2c(c1)NCC(C(=O)NC1CCC(C)CC1)O2 (stereo not given)	0.906 (inactive)
Cc1ccc(C)c(N(CC(=O)NCc2ccco2)C(=O)CCC(=O)Nc2ccccn2)c1	0.211 (inactive)
CN1CCN(CC(=O)Nc2sc3c(c2C#N)CCC(C(C)(C)C)C3)CC1 (stereo not given)	-2.38 (active)
CCOC(=O)c1c(C)[nH]c(C(=O)NCc2ccccc2OC)c1C	-0.312 (inactive)
O=C(Nc1ccccc1F)C1C2C=CC3(O2)C1C(=O)N(c1cccnc1)C3C(=O)NC1CCCCC1 (stereo not given)	0.728 (inactive)
COc1ccccc1NC(=O)C1=C(C)Nc2nnnn2C1c1cccc(Br)c1 (stereo not given)	0.285 (inactive)
O=C(Oc1cccnc1)c1cc2ccccc2oc1=O	-1.49 (inactive)

SMILES	B-score
CCC(=O)c1ccc(OCC(O)CN2C(=O)NC(C)(C)C2=O)cc1 (stereo not given)	0.82 (active)
CC1CN(Cc2nc3c(c(=O)n(C)c(=O)n3C)n2Cc2cccc(Cl)c2)CC(C)O1 (stereo not given)	1.23 (inactive)
CCOC(=O)c1c(NC(=O)CSc2nnc(C)c(=O)[nH]2)sc2c1CCC2	0.293 (inactive)
Cc1cccc(NC(=O)CSc2nnc(NC(=O)CN3CCOCC3)s2)c1	-0.445 (inactive)
COc1ccc(-c2noc(COc3ccc(Cl)c(C)c3)n2)cc1	-0.385 (inactive)
COc1ccccc1N1CCN(Cc2ccc(OC)c3ccccc23)CC1	0.229 (inactive)
CC[C@]1(O)CC2CN(CCc3c([nH]c4ccccc34)[C@@](C(=O)OC)(c3cc4c(cc3OC)N(C=O)[C@H]3[C@@](O)(C(=O)OC)[C@H](OC(C)=O)[C@]5(CC)C=CCN6CC[C@]43[C@@H]65)C2)C1 (stereo not given in full)	-6.81 (active)
COC(CCN(C)C)(c1ccccc1)c1ccccc1	-11.2 (active)
CCOC(=O)C1=C(CC)Nc2ccccc2N=C1NC(=O)c1cccc(S(=O)(=O)N2CCCC2)c1	-3.22 (active)
COc1cccc(OCC(O)CN2CCN(CCO)CC2)c1 (stereo not given)	-0.234 (inactive)
Cc1cc(N2C(=O)C(=O)/C(=C(/O)c3ccc(Cl)cc3)C2c2cccc(Br)c2)no1 (stereo not given)	0.0445 (inactive)
Cn1c(=O)c2c(nc(Br)n2CCSc2nc3ccccc3o2)n(C)c1=O	0.536 (inactive)
Cc1ccc(-n2ncc3c(N4CCN(c5ccc(F)cc5)CC4)ncnc32)c(C)c1	-0.0379 (inactive)
Cc1noc(C)c1S(=O)(=O)NCCc1ccc(S(N)(=O)=O)cc1	0.287 (inactive)
COc1cc2cc(CN(CCN3CCCC3)C(=O)Nc3ccccc3Cl)c(=O)[nH]c2cc1OC	-0.424 (inactive)
O=C(CS(=O)(=O)c1cn(Cc2ccc(Cl)cc2)c2ccccc12)N1CCOCC1	0.274 (inactive)
O=C1c2ccncc2C(=O)N1C1CCCCC1	-0.0556 (inactive)
CCn1c(SCC(=O)Nc2ccccc2F)nc2c(c1=O)SC(C)C2 (stereo not given)	-0.377 (inactive)
N#CC1=C(N)Oc2n[nH]c(CSc3ccccc3)c2C12C(=O)Nc1ccccc12 (stereo not given)	2.72 (active)
CCC(C)(C(=O)NC1CCCC1)N(C(=O)CNC(C)=O)c1ccc(C)cc1 (stereo not given)	0.0894 (inactive)

SMILES	B-score
Cn1c(C(=O)NCCCN2CCN(c3cccc(Cl)c3)CC2)cc2c(=O)n(C)c3ccccc3c21	-1.91 (inactive)
Fc1ccccc1C(c1nnnn1Cc1ccc2c(c1)OCO2)N1CCN(Cc2ccccc2)CC1 (stereo not given)	0.889 (active)
COC(=O)C(C)Sc1ccc2nnc(-c3cccc(F)c3)n2n1 (stereo not given)	-0.0277 (inactive)
Fc1ccc2[nH]c3c(N4CCSCC4)ncnc3c2c1	-2.69 (active)
CCOc1ccccc1NC(=O)CCc1ccc(C)o1	0.759 (inactive)
COc1cccc(-n2cc(C(=O)O)c3ccccc3c2=O)c1	1.31 (inactive)
N#Cc1ccccc1-n1c(N)c(C(=O)N2CCCC2)sc1=S	0.0882 (inactive)
O=C(C1CC1)N1CCN=C1SCc1ccc(Cl)cc1	0.588 (inactive)
Cc1ccc(C)c(N2CCN(S(=O)(=O)c3ccc4c(c3)oc(=O)n4C)CC2)c1	0.182 (inactive)
O=S(=O)(c1ccc2ccccc2c1)N1CCN(S(=O)(=O)N2CCOCC2)CC1	1.15 (inactive)
O=C(CSc1nc2ccccc2[nH]1)c1cccs1	0.722 (inactive)
CNC(=O)CSc1nnnn1-c1ccc(C)cc1C	-0.461 (inactive)
C=CCNC(=O)c1cc(-c2ccccc2O)on1	-0.349 (inactive)
CSCCC(NC(N)=O)C(=O)N(C)CC(=O)Nc1ccc(C)cc1 (stereo not given)	-0.414 (inactive)
CC(=O)CSc1nnc(CSc2ncccn2)n1C1CCCCC1	0.586 (inactive)
COC(=O)c1sc(NC(=O)c2ccc(OC)cc2OC)nc1C	0.124 (inactive)
COc1ccc(F)cc1S(=O)(=O)Nc1ccc2c(c1)OCO2	0.86 (inactive)
CN(CCCC(=O)Nc1nccs1)S(=O)(=O)c1ccc(Cl)cc1	0.248 (inactive)
COc1cc(Cl)c(C)cc1NC(=O)CSc1nnc(-c2cccnc2)n1Cc1ccco1	1.15 (inactive)
CC1CCCN(Cc2nc3c(c(=O)n(C)c(=O)n3C)n2Cc2cccc3ccccc23)C1 (stereo not given)	0.779 (inactive)
